# Measured values taken from the supplement of paper PMC11732987, “Enantioselective OTUD7B fragment discovery through chemoproteomics screening and high-throughput optimisation” (Communications Chemistry, 2025).
# Unmarked numbers belong to inactive results.
# Assays:
# Experiment in all cases: log2 ratio of Biotin-Ahx-Ub-VS probe labelling (fragment/DMSO); higher = less target engagement (more negative = stronger competition), active = hit call of the paper (q ≤ 0.05, log2 ratio ≤ -1)
# Details in all cases: compound concentration: 200 uM; treatment time: 3 h
# OTUD6B = target: T1, OTUD6B (UniProt Q8N6M0)
# T1 sequence (whole entry): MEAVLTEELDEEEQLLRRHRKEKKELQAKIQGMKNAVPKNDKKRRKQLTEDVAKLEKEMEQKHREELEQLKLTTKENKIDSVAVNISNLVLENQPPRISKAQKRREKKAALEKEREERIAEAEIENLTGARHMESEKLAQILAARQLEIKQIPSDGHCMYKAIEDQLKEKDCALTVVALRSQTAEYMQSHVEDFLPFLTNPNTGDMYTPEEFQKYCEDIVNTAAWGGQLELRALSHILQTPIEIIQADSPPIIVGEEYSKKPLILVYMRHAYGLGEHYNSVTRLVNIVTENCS
# In short: (§1)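 The table lists average log2 ratios of fragment over vehicle, from an unpaired t-test on global-median-normalised Spectronaut label-free quantities. Proteins with ≥2 unique peptides were used. Samples were HEK293T lysate (495 µg) treated in triplicate with fragment at 200 µM or vehicle for 3 h, then with Biotin-Ahx-Ub-VS (0.5 µM final) for 1 h, with labelled DUBs NeutrAvidin-enriched and run by diaPASEF LC-MS/MS.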
# OTUD7B = target: T2, OTUD7B (UniProt Q6GQQ9)
# T2 sequence (whole entry): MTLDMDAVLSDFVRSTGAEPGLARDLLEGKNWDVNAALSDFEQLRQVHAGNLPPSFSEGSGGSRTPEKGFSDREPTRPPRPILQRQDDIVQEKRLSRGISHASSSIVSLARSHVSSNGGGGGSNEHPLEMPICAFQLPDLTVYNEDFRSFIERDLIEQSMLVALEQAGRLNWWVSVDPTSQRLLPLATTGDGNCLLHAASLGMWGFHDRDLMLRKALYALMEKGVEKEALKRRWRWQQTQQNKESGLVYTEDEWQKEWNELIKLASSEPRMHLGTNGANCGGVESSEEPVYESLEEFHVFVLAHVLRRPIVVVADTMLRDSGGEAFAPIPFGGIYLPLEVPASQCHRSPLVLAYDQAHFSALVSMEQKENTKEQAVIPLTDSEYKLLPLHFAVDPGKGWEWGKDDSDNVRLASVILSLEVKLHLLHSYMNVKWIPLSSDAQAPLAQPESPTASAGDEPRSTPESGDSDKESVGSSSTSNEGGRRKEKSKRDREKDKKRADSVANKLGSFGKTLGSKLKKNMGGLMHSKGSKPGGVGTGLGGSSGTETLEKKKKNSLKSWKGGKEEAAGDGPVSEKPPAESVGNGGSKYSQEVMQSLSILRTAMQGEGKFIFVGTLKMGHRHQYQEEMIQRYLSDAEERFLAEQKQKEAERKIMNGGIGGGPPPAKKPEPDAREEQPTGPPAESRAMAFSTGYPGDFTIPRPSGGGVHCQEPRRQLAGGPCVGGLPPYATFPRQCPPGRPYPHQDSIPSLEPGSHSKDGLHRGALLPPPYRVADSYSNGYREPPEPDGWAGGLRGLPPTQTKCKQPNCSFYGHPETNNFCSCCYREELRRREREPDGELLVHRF
# In short: as §1
# PRPF8 = PRPF8 (UniProt Q6P2Q9)
# In short: as §1
# PSMD7 = target: T3, PSMD7 (UniProt P51665)
# T3 sequence (whole entry): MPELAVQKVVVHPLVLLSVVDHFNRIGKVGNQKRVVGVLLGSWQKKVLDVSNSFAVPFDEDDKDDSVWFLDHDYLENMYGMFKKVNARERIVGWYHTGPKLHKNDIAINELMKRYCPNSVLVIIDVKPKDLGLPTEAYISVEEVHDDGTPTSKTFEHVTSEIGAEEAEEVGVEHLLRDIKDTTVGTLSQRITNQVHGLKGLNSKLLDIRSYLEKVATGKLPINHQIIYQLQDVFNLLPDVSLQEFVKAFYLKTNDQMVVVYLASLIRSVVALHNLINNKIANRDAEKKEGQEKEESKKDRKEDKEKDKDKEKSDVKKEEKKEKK
# In short: as §1
# UCHL1 = UCHL1 (UniProt P09936)
# Chain of UCHL1 (P09936 whole entry, looked up): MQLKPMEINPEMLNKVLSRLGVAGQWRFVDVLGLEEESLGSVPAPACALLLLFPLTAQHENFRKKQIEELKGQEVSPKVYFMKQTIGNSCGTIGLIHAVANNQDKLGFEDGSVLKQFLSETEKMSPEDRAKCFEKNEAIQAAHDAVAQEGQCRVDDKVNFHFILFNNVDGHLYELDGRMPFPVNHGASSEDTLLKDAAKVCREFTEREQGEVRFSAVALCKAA
# In short: as §1
# UCHL3 = target: T4, UCHL3 (UniProt P15374)
# T4 sequence (whole entry): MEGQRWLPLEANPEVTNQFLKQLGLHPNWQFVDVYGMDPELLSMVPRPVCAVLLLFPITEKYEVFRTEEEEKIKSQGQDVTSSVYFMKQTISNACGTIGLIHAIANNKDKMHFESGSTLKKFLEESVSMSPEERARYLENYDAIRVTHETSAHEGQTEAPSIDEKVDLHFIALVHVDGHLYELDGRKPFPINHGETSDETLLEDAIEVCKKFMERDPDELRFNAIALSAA
# In short: as §1
# UCHL5 = target: T5, UCHL5 (UniProt Q9Y5K5)
# T5 sequence (whole entry): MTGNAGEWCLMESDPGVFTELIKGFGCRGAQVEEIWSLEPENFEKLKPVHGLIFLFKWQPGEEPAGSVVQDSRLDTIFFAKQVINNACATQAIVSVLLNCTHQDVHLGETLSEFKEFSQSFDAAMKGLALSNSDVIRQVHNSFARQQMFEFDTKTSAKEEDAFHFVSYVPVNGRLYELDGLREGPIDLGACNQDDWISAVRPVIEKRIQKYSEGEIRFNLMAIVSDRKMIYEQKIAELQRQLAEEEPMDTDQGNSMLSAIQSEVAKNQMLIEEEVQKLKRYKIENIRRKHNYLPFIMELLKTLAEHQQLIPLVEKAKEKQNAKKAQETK
# In short: as §1
# USP10 = USP10 (UniProt Q14694)
# Chain of USP10 (Q14694 whole entry): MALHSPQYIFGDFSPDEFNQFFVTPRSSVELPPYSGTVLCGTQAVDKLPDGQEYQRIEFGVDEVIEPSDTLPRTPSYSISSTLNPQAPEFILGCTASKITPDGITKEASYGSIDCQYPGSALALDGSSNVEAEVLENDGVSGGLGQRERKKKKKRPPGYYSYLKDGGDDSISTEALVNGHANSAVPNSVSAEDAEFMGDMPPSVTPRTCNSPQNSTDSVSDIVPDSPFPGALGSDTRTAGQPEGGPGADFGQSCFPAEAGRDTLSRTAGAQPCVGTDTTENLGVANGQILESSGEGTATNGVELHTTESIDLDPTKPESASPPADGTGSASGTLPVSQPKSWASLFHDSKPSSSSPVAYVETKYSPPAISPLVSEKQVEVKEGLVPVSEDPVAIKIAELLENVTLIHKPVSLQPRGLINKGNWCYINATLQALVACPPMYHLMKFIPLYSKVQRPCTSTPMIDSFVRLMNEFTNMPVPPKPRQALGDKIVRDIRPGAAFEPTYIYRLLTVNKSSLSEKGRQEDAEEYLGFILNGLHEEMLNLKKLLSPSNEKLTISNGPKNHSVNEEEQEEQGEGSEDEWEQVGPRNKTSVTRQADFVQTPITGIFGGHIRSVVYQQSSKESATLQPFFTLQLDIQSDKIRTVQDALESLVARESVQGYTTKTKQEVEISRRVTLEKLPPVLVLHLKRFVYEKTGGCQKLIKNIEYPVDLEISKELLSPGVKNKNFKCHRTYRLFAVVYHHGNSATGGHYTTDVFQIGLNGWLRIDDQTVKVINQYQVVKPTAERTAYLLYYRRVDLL
# In short: as §1
# USP15 = target: T6, USP15 (UniProt Q9Y4E8)
# T6 sequence (whole entry): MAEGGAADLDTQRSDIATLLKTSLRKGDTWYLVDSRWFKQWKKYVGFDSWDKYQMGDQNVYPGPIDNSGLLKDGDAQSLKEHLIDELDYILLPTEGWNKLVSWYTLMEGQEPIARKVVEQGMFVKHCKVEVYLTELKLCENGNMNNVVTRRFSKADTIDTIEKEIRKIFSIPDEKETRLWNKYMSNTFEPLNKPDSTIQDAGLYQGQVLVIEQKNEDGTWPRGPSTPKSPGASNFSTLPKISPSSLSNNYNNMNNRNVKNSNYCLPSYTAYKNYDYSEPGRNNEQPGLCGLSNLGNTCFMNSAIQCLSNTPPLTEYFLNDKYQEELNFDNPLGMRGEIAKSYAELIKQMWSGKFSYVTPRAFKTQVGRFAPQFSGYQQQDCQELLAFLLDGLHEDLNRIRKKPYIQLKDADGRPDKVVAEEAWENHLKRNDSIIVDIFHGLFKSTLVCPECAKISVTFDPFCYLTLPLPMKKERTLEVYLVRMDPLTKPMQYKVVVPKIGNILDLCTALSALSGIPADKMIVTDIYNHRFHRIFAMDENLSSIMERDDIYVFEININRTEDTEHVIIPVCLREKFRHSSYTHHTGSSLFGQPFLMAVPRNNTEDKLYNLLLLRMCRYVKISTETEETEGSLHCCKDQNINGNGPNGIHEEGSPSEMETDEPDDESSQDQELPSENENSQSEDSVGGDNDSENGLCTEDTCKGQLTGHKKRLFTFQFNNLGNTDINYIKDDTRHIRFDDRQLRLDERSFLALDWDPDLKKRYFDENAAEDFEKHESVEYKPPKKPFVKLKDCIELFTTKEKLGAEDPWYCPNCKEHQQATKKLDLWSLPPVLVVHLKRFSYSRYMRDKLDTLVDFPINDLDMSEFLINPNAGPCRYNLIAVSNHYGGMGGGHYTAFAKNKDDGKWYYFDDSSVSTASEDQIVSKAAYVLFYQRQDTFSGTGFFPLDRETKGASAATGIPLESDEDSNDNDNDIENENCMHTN
# In short: as §1
# USP16 = USP16 (UniProt Q9Y5T5)
# Chain of USP16 (Q9Y5T5 whole entry, looked up): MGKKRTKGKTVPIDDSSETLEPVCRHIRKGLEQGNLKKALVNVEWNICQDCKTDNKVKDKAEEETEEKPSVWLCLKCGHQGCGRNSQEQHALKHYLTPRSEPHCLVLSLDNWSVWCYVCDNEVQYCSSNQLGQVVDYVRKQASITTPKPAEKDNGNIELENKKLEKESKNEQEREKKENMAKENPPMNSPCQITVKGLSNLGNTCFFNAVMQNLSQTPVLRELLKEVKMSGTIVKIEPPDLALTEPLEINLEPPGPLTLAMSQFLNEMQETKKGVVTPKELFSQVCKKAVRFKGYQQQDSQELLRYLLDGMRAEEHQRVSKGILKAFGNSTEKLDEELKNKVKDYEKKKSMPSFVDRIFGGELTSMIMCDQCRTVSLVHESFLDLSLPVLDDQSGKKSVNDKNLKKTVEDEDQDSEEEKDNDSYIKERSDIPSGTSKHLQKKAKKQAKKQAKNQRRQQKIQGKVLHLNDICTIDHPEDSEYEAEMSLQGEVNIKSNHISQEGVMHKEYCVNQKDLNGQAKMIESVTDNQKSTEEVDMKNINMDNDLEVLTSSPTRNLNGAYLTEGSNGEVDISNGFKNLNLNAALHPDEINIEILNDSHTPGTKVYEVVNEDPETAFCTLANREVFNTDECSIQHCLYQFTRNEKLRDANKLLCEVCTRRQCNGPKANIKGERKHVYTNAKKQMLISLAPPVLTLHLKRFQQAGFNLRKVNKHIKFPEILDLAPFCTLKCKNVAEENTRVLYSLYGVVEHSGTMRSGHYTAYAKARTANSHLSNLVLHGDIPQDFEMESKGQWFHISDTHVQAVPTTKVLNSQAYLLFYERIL
# In short: as §1
structure (smiles),measurement,setting,value
Cc1cccc(N2CCC(NC(=O)CCl)C2=O)c1 (stereo not given),log2 ratio of Biotin-Ahx-Ub-VS probe labelling,OTUD6B,-0.339
same,log2 ratio of Biotin-Ahx-Ub-VS probe labelling,OTUD7B,-1.61 (active)
same,log2 ratio of Biotin-Ahx-Ub-VS probe labelling,PRPF8,-0.232
same,log2 ratio of Biotin-Ahx-Ub-VS probe labelling,PSMD7,-0.248
same,log2 ratio of Biotin-Ahx-Ub-VS probe labelling,UCHL1,-1.87 (active)
same,log2 ratio of Biotin-Ahx-Ub-VS probe labelling,UCHL3,0.0361
same,log2 ratio of Biotin-Ahx-Ub-VS probe labelling,UCHL5,-0.503
same,log2 ratio of Biotin-Ahx-Ub-VS probe labelling,USP10,-0.133
same,log2 ratio of Biotin-Ahx-Ub-VS probe labelling,USP15,-0.299
same,log2 ratio of Biotin-Ahx-Ub-VS probe labelling,USP16,-0.021
